FUS suppressor: rescues growth of FUS-expressing yeast. S. cerevisiae FUS-expressing, growth rescue, OD600, 24 h. Potency, µM (top dose mostly 76.6 µM), usual class: activators. hit rate 0.24% among 390,000. AID 1347120; further: nearly all actives have a fitted effect of over 55% in size
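FUS-expressing yeast, raffinose-pregrown, induced in 2% galactose minimal medium at OD 0.005; compounds in a dilution series, 24hr at 30C. Growth restoration read as absorbance at 600 nm. CP55940 positive control, DMSO negative.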
aSyn yeast inh: alpha-synuclein toxicity inhibition in yeast. Potency, µM (series often up to 46.1 µM), hits mostly activators. Yeast expressing alpha-synuclein, growth rescue, BacTiter-Glo, 24 h. hit rate 0.14% among 370,000; further: nearly all actives have a fitted effect of over 65% in size
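Readout is rescue of growth in alpha-synuclein-expressing yeast, so inhibitors of toxicity appear as activators. Growth after 24 hr at 30 deg C in galactose medium is quantified by luminescence.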
Abeta yeast res: A-beta toxicity reversal in yeast | yeast expressing A-beta42, growth rescue, OD600, 48 h; response scale: 0% DMSO, 100% iron-clioquinol control | Potency, µM (titrated, usually from 46.1 µM), hits mostly activators | hit rate 0.063% among 410,000; further: nearly all actives have a fitted effect of over 55% in size
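Yeast A-beta toxicity model in growth medium with pinned compounds, 48 h at 30 C; growth read as absorbance at 600 nm. Normalized to FeCl3/clioquinol equimolar mix (positive) and DMSO (negative).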
TDP43 rescue: inhibitors of TDP-43 toxicity in yeast. TDP-43 expressing yeast growth rescue, BacTiter-Glo, 24 h. Potency, µM (highest dose often 46.1 µM), hits mostly activators. hit rate 1.8% among 410,000; further: nearly all actives have a fitted effect of over 50% in size
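Luminescence from BacTiter-Glo reports growth of TDP-43-expressing yeast after 24 hr at 30 deg C with compound. Cells were raffinose-pregrown to mid-log, then seeded in galactose medium at OD600=0.02.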
A number is an active result; 0 = inactive; ? = inconclusive; - = no result shown; [ ] = dose if it differs, or a comment. This is a sample that favours compounds with a hit; in the whole collection about 2.1% have one here. The call rests on the fitted dose curve; in most records, active means well fitted curve in the direction sought with a large enough effect; inconclusive means small, poorly fitted or top-dose-only effect, or another doubt; inactive means no such curve, though single readings can be large; an effect the other way counts as inactive or inconclusive.

SMILES	FUS suppressor	aSyn yeast inh	Abeta yeast res	TDP43 rescue
CC(=O)c1cc(-c2ccccc2-c2ccccc2)c(=O)n2c1CCC2	0	-	-	-
Cc1ccc(C2CCN(C(=O)Nc3ccc(Cl)c(Cl)c3)C2)cc1 (stereo unspecified)	0	-	0	?
O=C(NC(=S)Nc1ccc(Br)cc1)C1CCC1	0	0	5.6µM	?
Cc1ccc(Nc2nc(Nc3ccc(Cl)cc3)nc(N3CCOCC3)n2)cc1	-	0	-	-
CCOC(=O)NC(=O)CSc1nc(C)cc(C)c1C#N	0	0	0	15.8µM
Cc1ccc(NC(=O)COc2ccccc2)cc1S(=O)(=O)N1CCCCCC1	0	0	0	0
COc1cccc(Nc2ccc3cc(S(=O)(=O)N4CCC(C)CC4)ccc3n2)c1	0	-	0	13µM
O=C(c1c(F)c(F)c(F)c(F)c1F)N1CCN(c2cccc(C(F)(F)F)c2)CC1	0	0	0	15.8µM
CSc1ccc(-c2nc3cnccn3c2Nc2ccc3c(c2)OCO3)cc1	0	0	0	25µM
Cc1ccc(C)c(S(=O)(=O)N(C(=O)c2ccncc2)c2ccc(OC(=O)c3ccncc3)cc2)c1	0	?	0	0
Cc1cc(OCc2cc(C(=O)N(C)Cc3ccccn3)no2)cc(C)c1Cl	?	0	?	?
CC(=O)N/C(=C/c1ccccc1)c1ccncc1	-	0	-	-
CC(=O)c1ccc(NC(=O)CSc2cn(CC(=O)N3CCCCCC3)c3ccccc23)cc1	?	-	0	0
COc1cccc(Nc2nc3ccccc3n3cnnc23)c1	0	0	0	12.6µM
Cc1ccc(S(=O)(=O)N2CCN(c3nc(-n4ccnn4)nc4ccccc34)CC2)cc1	-	0	-	-
CCCc1cc(=O)oc2c3c(ccc12)OCN(Cc1ccc(OC)cc1)C3	0	0	0	0
COc1cc(CNc2ncnc3c2ncn3[C@H]2CN(Cc3cccc(C(F)(F)F)c3)C[C@@H](COC(C)=O)O2)cc(OC)c1OC	20µM	0	0	0
C[C@H](NS(=O)(=O)OCC(Cl)(Cl)Cl)C1CC1c1ccccc1 (stereo partly specified)	0	0	0	22.4µM
O=C1Nc2ccc(Br)cc2/C1=C/C1CC=CCC1 (stereo unspecified)	0	0	0	20µM
O=[N+]([O-])c1ccc2[nH]c(O)c(N=NC(=S)Nc3cccnc3)c2c1	0	0	0	10µM
CCOc1ccc(/C=C/c2nc(C#N)c(N3CCCCC3)o2)cc1	0	-	?	?
COc1ccc(S(=O)(=O)N2CCCCC2)cc1NC(=S)Nc1cccc(Cl)c1C	2.82µM	0	0	0
COc1ccc(S(=O)(=O)N2CCOCC2)cc1	-	0	-	-
Cc1nc(SCC(=O)NCc2ccc3c(c2)OCO3)c(C#N)c2c1CCCC2	0	18µM	0	?
COc1ccc(N(C(=O)c2cc(OC)c(OC)c(OC)c2)S(=O)(=O)c2ccc(C)cc2)cc1	31.6µM	-	0	0
SMILES	FUS suppressor	aSyn yeast inh	Abeta yeast res	TDP43 rescue
C=CCN=c1scc(-c2ccc3c(c2)NC(=O)CO3)n1/N=C(\C)c1ccccn1	0	0	0	13µM
Cc1cccc(-c2cc3nc(-c4ccccc4)cc(N4CCC5(CC4)OCCO5)n3n2)c1	0	0	0[9.22 µM]	35µM
CC(=O)c1cccc(NC(=O)c2csc(-n3nc(C)cc3C(F)(F)F)n2)c1	0	0	0	0
COCCNC(=O)c1c(N)n(CCC2=CCCCC2)c2nc3ccccc3nc12	39.8µM	0	0	?
CCN(CC)S(=O)(=O)c1cccc(NC(=O)c2cc3ccccc3o2)c1	0	0	0	?
CCCCN1CCCc2cc(CN(CCCN3CCOCC3)C(=O)Nc3ccc(CC)cc3)ccc21	0	-	0	0
O=C1C=C(c2ccc(O)cc2)C[C@@H](c2ccc3c(c2)OCO3)C1	0	0	0	0
Cc1cc(NC(=O)Nc2cccc(Cl)c2)n(-c2ccccc2)n1	0	0	0	0
Cc1ccc2nc(-c3ccc(NC(=O)CSc4nnc(-c5cc(-c6ccc(F)cc6)n[nH]5)n4N)cc3)sc2c1	0	-	-	-
CC(=O)c1cccc(NC(=O)c2c(-c3ccccc3)c(-c3ccccc3)nn(C)c2=O)c1	0	-	0	0
Cc1cc(Nc2ccc(Br)cc2)n2nc(-c3ccccc3C)nc2n1	0	-	0	14.1µM
O=C(Cc1ccc2ccccc2c1)NO	-	0	-	-
O=C(COc1ccccc1)NCC1COc2ccccc2O1 (stereo unspecified)	0	0	0	0
CCc1ccccc1NC(=O)CSc1nnc(COc2ccccc2Cl)o1	0	-	0	15.8µM
Cc1noc(C)c1-c1ccc(C(=O)NCc2cccs2)c2occc12	0	0	0	15.8µM

Screens deposited in PubChem BioAssay by National Center for Advancing Translational Sciences (NCATS).
